The text below walks through data of publication PMC11006913.

Residue numbers refer to the chain shown, from its start.

What all share (test): PBM; 200 nM protein, PBS
Holding throughout (details): dsDNA, one strand shown

In test [1] the target is T1, SIX6 (Homo sapiens, UniProt O95475 114-200, L167I).
T1 sequence: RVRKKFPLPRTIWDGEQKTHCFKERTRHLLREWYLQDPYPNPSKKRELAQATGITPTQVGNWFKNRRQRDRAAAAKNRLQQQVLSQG

The target in test [2] is T2, SIX6 (Homo sapiens, UniProt O95475 114-200, L143V).
T2 sequence: T1 sequence with L30V, I54L

Test [3] concerns the target T3, SIX6 (Homo sapiens, UniProt O95475 114-200, H141N).
T3 sequence: T1 sequence with H28N, I54L

Test [4] concerns the target T4, SIX6 (Homo sapiens, UniProt O95475 114-200, T165P).
T4 sequence: T1 sequence with T52P, I54L

Test [5] addresses T5, SIX6 (Homo sapiens, UniProt O95475 114-200, L167M).
T5 sequence: T1 sequence with I54M

For test [6], the target named is T6, SIX6 (Homo sapiens, UniProt O95475 114-200, L143M).
T6 sequence: T1 sequence with L30M, I54L

Test [7] has as its target T7, SIX6 (Homo sapiens, UniProt O95475 114-200, L143I).
T7 sequence: T1 sequence with L30I, I54L

Test [8] concerns the target T8, SIX6 (Homo sapiens, UniProt O95475 114-200, T165G).
T8 sequence: T1 sequence with T52G, I54L

The target in test [9] is T9, SIX6 (Homo sapiens, UniProt O95475 114-200, T139Q).
T9 sequence: T1 sequence with T26Q, I54L

In test [10] the target is T10, SIX6 (Homo sapiens, UniProt O95475 114-200, T165A).
T10 sequence: T1 sequence with T52A, I54L

The target of test [11] is T11, SIX6 (Homo sapiens, UniProt O95475 114-200, L167V).
T11 sequence: T1 sequence with I54V

The target of test [12] is T12, SIX6 (Homo sapiens, UniProt O95475 114-200).
T12 sequence: T1 sequence with I54L

Test [13] addresses T13, SIX6 (Homo sapiens, UniProt O95475 114-200, T165I).
T13 sequence: T1 sequence with T52I, I54L

Take ATTGATAC: the binding signal in test [1] was 11.4 upbm affinity estimate (log intensity, higher = more binding, comparable within an allelic series); in [2] it was 10.5 upbm affinity estimate (log intensity, higher = more binding, comparable within an allelic series); in test [3], 11.5 upbm affinity estimate (log intensity, higher = more binding, comparable within an allelic series); in test [4], 9.95 upbm affinity estimate (log intensity, higher = more binding, comparable within an allelic series); in test [5], 10.8 upbm affinity estimate (log intensity, higher = more binding, comparable within an allelic series); in test [6], 11.2 upbm affinity estimate (log intensity, higher = more binding, comparable within an allelic series). Moreover, the binding signal is 10.5 upbm affinity estimate (log intensity, higher = more binding, comparable within an allelic series) in [7]; 11.4 upbm affinity estimate (log intensity, higher = more binding, comparable within an allelic series) in test [8]; 11.2 upbm affinity estimate (log intensity, higher = more binding, comparable within an allelic series) in test [9]; 11.4 upbm affinity estimate (log intensity, higher = more binding, comparable within an allelic series) in test [10]; 11.2 upbm affinity estimate (log intensity, higher = more binding, comparable within an allelic series) in test [11]; 11.2 upbm affinity estimate (log intensity, higher = more binding, comparable within an allelic series) in test [12]. The binding signal in test [13] is 11.2 upbm affinity estimate (log intensity, higher = more binding, comparable within an allelic series).
Turning to AAGATATC, the binding signal in test [1] was 11.2 upbm affinity estimate (log intensity, higher = more binding, comparable within an allelic series); in test [2] it was 10.4 upbm affinity estimate (log intensity, higher = more binding, comparable within an allelic series); in [3], 11.2 upbm affinity estimate (log intensity, higher = more binding, comparable within an allelic series); in test [4], 10.1 upbm affinity estimate (log intensity, higher = more binding, comparable within an allelic series); in test [5], 10.7 upbm affinity estimate (log intensity, higher = more binding, comparable within an allelic series); in test [6], 11 upbm affinity estimate (log intensity, higher = more binding, comparable within an allelic series). Besides, the binding signal in test [7] is 10.3 upbm affinity estimate (log intensity, higher = more binding, comparable within an allelic series); in test [8] it was 11.1 upbm affinity estimate (log intensity, higher = more binding, comparable within an allelic series); in test [9], 11.1 upbm affinity estimate (log intensity, higher = more binding, comparable within an allelic series); in test [10], 11 upbm affinity estimate (log intensity, higher = more binding, comparable within an allelic series); in test [11] it was 11 upbm affinity estimate (log intensity, higher = more binding, comparable within an allelic series); in test [12] it was 10.9 upbm affinity estimate (log intensity, higher = more binding, comparable within an allelic series). Also, the binding signal in test [13] is 10.9 upbm affinity estimate (log intensity, higher = more binding, comparable within an allelic series).
In the case of TGATACCA, the binding signal in test [1] is 11.3 upbm affinity estimate (log intensity, higher = more binding, comparable within an allelic series); in [2] it was 10.5 upbm affinity estimate (log intensity, higher = more binding, comparable within an allelic series); in test [3], 11.3 upbm affinity estimate (log intensity, higher = more binding, comparable within an allelic series); in test [4] it was 9.8 upbm affinity estimate (log intensity, higher = more binding, comparable within an allelic series); in test [5] it was 10.7 upbm affinity estimate (log intensity, higher = more binding, comparable within an allelic series); in test [6] it was 11 upbm affinity estimate (log intensity, higher = more binding, comparable within an allelic series). Also, the binding signal in [7] is 10.6 upbm affinity estimate (log intensity, higher = more binding, comparable within an allelic series); in test [8], 11.5 upbm affinity estimate (log intensity, higher = more binding, comparable within an allelic series); in test [9], 11.3 upbm affinity estimate (log intensity, higher = more binding, comparable within an allelic series); in [10], 11.4 upbm affinity estimate (log intensity, higher = more binding, comparable within an allelic series); in test [11], 11.1 upbm affinity estimate (log intensity, higher = more binding, comparable within an allelic series); in [12], 11.2 upbm affinity estimate (log intensity, higher = more binding, comparable within an allelic series). In addition, the binding signal in test [13] was 11.1 upbm affinity estimate (log intensity, higher = more binding, comparable within an allelic series).
Turning to CTATATCA, the binding signal in [1] is 11.2 upbm affinity estimate (log intensity, higher = more binding, comparable within an allelic series); in [2], 10.4 upbm affinity estimate (log intensity, higher = more binding, comparable within an allelic series); in test [3], 11.2 upbm affinity estimate (log intensity, higher = more binding, comparable within an allelic series); in test [4], 9.95 upbm affinity estimate (log intensity, higher = more binding, comparable within an allelic series); in test [5], 10.7 upbm affinity estimate (log intensity, higher = more binding, comparable within an allelic series); in test [6], 11 upbm affinity estimate (log intensity, higher = more binding, comparable within an allelic series). The binding signal in test [7] was 10.4 upbm affinity estimate (log intensity, higher = more binding, comparable within an allelic series); in test [8], 11.1 upbm affinity estimate (log intensity, higher = more binding, comparable within an allelic series); in test [9], 11.1 upbm affinity estimate (log intensity, higher = more binding, comparable within an allelic series); in test [10] it was 11 upbm affinity estimate (log intensity, higher = more binding, comparable within an allelic series); in test [11], 10.9 upbm affinity estimate (log intensity, higher = more binding, comparable within an allelic series); in [12], 10.9 upbm affinity estimate (log intensity, higher = more binding, comparable within an allelic series). Moreover, the binding signal in test [13] is 11.1 upbm affinity estimate (log intensity, higher = more binding, comparable within an allelic series).
CAGCTGGC: the binding signal in test [1] is 8.7 upbm affinity estimate (log intensity, higher = more binding, comparable within an allelic series); in [2], 8.78 upbm affinity estimate (log intensity, higher = more binding, comparable within an allelic series); in [3] it was 8.72 upbm affinity estimate (log intensity, higher = more binding, comparable within an allelic series); in [4] it was 8.91 upbm affinity estimate (log intensity, higher = more binding, comparable within an allelic series); in [5], 8.72 upbm affinity estimate (log intensity, higher = more binding, comparable within an allelic series); in test [6] it was 8.61 upbm affinity estimate (log intensity, higher = more binding, comparable within an allelic series). In addition, the binding signal in test [7] was 8.88 upbm affinity estimate (log intensity, higher = more binding, comparable within an allelic series); in test [8], 8.8 upbm affinity estimate (log intensity, higher = more binding, comparable within an allelic series); in test [9], 8.91 upbm affinity estimate (log intensity, higher = more binding, comparable within an allelic series); in test [10] it was 8.79 upbm affinity estimate (log intensity, higher = more binding, comparable within an allelic series); in test [11], 8.84 upbm affinity estimate (log intensity, higher = more binding, comparable within an allelic series); in test [12], 8.73 upbm affinity estimate (log intensity, higher = more binding, comparable within an allelic series). Besides, the binding signal in test [13] is 8.69 upbm affinity estimate (log intensity, higher = more binding, comparable within an allelic series).
For the sequence TATCATCA, the binding signal in test [1] was 10.9 upbm affinity estimate (log intensity, higher = more binding, comparable within an allelic series); in test [2], 10.3 upbm affinity estimate (log intensity, higher = more binding, comparable within an allelic series); in test [3] it was 10.8 upbm affinity estimate (log intensity, higher = more binding, comparable within an allelic series); in [4] it was 9.94 upbm affinity estimate (log intensity, higher = more binding, comparable within an allelic series); in test [5], 10.5 upbm affinity estimate (log intensity, higher = more binding, comparable within an allelic series); in test [6], 10.8 upbm affinity estimate (log intensity, higher = more binding, comparable within an allelic series). Besides, the binding signal was 10.2 upbm affinity estimate (log intensity, higher = more binding, comparable within an allelic series) in test [7]; 10.8 upbm affinity estimate (log intensity, higher = more binding, comparable within an allelic series) in test [8]; 10.9 upbm affinity estimate (log intensity, higher = more binding, comparable within an allelic series) in [9]; 10.8 upbm affinity estimate (log intensity, higher = more binding, comparable within an allelic series) in test [10]; 10.6 upbm affinity estimate (log intensity, higher = more binding, comparable within an allelic series) in test [11]; 10.7 upbm affinity estimate (log intensity, higher = more binding, comparable within an allelic series) in test [12]. Further, the binding signal in test [13] is 10.7 upbm affinity estimate (log intensity, higher = more binding, comparable within an allelic series).
